27 compounds from PubChem BioAssay AID492972 (The Scripps Research Institute Molecular Screening Center, 2010) can be followed below.

The structures appear in SMILES notation. Screen size: about 340,000 compounds; about 930 (0.27%) were called active.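 The calls were made as follows: active = inhibition above the screen-wide average of all tested compounds plus 3 SD (cut at about 25% in these data); inactive = the rest.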 The entries come from a sample that favours actives as a whole.

This assay deals with Platelet-activating factor acetylhydrolase IB subunit alpha1 (Homo sapiens) (UniProt Q15102). Description: PAFAH1B3 enzyme inhibitors, primary screen, biochemical, fluorescence polarization, human (AID 492972).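 Also: 0% = enzyme with DMSO only and 100% = wells lacking PAFAH1B3 protein.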 The note with it: recombinant PAFAH1B3, FP-rhodamine probe, at 3.39 µM, hits give high values. (In general: In fluorescence polarisation assays a small probe gives low polarisation when free and higher when bound to something large.)
Sequence of Platelet-activating factor acetylhydrolase IB subunit alpha1 (Homo sapiens) (Q15102 whole entry, looked up): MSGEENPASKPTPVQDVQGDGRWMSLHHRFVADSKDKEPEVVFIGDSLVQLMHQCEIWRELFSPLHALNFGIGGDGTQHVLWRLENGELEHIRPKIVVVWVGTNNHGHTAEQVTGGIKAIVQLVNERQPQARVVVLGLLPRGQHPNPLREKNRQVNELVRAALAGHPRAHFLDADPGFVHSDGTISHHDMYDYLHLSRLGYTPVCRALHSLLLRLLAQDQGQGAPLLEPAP
As to `C[C@H](NC(=O)c1ccccc1Cl)C(=O)OCC(=O)N1CCN(c2ccccc2)CC1`, the inhibition (as a rule, the relative decrease from the control value, in per cent) is 2.77% (inactive).
With `COc1cccc(Cn2cc(/C=N/NC(=O)c3cc(O)cc(O)c3)c3ccccc32)c1`, the inhibition was 37.5% (active).
In the case of `CC(Sc1nncs1)C(=O)NCc1ccc2c(c1)OCO2` (configuration not stated), the inhibition was 4.2% (inactive).
In the case of `CCN(CC(=O)Nc1c(F)cccc1F)C(=O)c1cnc(C)cn1`, the inhibition is -0.64% (inactive).
As to `CC1=Nn2c(nnc2-c2ccccc2)SC1`, the inhibition was 6.68% (inactive).
The value for `C=C1c2c(Cl)ccc(O)c2C(O)=C2C(=O)[C@]3(O)C(O)=C(C(N)=O)C(=O)[C@@H](N(C)C)[C@@H]3[C@@H](O)C12` (some centres not stated) was 32.6% (active); that for `Clc1cc(NC2CCCCC2)ncn1` was 6.06% (inactive).
Next, `CN(C)C(=O)CCc1ccc2c3c([nH]c2c1)[C@]1(C)[C@@H](C(=O)N2CCOCC2)C[C@H](CC(=O)NCCc2ccccn2)C(=O)N1CC3`: 12.3% (inactive); `Cc1ccc(N2C(=O)S/C(=C/c3cn(C)c4ccccc34)C2=O)cc1`: 1.18% (inactive).
Turning to `COc1ccc(C2=Nn3c(nnc3-c3ccccc3OC)SC2)cc1OC1CCCC1`, the inhibition is 38.3% (active).
Take `O=C(NCc1ccccc1)C(c1cccnc1)N(C(=O)c1csnn1)c1ccc(F)cc1` (configuration not stated): the inhibition was 4.83% (inactive).
With `O=C(NNc1ccccc1Cl)C(O)(c1cccc(C(F)(F)F)c1)c1cccc(C(F)(F)F)c1`, the inhibition is 8.34% (inactive).
`CC(C)c1ccc(NC(=O)[C@@H](NC(=O)N2CC(=O)Nc3ccccc32)C(C)C)cc1`: the inhibition is 6.6% (inactive).
`O=C(Nc1nccs1)C1CCN(S(=O)(=O)c2ccc(Cl)c(C(F)(F)F)c2)CC1`: the inhibition is 7.86% (inactive).
Regarding `O=C(Nc1cccn(Cc2ccccc2Cl)c1=O)NC1CCCCC1`, the inhibition is -6.16% (inactive).
The value for `COc1ccccc1-c1nnc2n1N=C(c1ccc(OC(F)F)c(OCC3CC3)c1)CS2` was -0.82% (inactive); that for `COc1cccc(/C=C/C(=O)OCC(=O)N2CCN(c3ccccc3)CC2)c1` was -3.05% (inactive); that for `O=C(Nc1nc(-c2ccco2)c(-c2ccco2)s1)c1ccco1` was 15.7% (inactive).
The value for `CCOC(=O)[C@H]1[C@H]2COc3ccc(Br)cc3[C@@H]2N2C(=O)CN(C)C(=O)[C@@]12C` was 2.41% (inactive).
Consider `CN(C)CCN=c1cc(-c2ccccc2)oc2ccc(Cl)cc12`, for which the inhibition is 5.11% (inactive).
Turning to `CCCCCC(=O)Nc1ccc(-c2cn3cccnc3n2)cc1`, the inhibition was 8.1% (inactive).
Next, `CCC(C)N1C(=S)SC(C)(C)C1N(O)C(=O)NC1CCCCC1` (configuration not stated): 3.27% (inactive).
In the case of `CCOc1ccc(S(=O)(=O)n2ccnc2)c2ccccc12`, the inhibition was 4.28% (inactive).
For the compound `Cc1ccc(C)c2[nH]c(=O)c(CCNC(=O)CC(C)C)cc12`, the inhibition was 13.2% (inactive).
For the compound `CC(=O)Nc1ccccc1OC(C)C(=O)N1CCC(C)CC1` (configuration not stated), the inhibition is 1.25% (inactive).
The value for `CN(C)CCCCCN(C)Cc1cc2ccccc2o1` was 3.58% (inactive); that for `OC(c1ccccc1)C(CN1CCOCC1)c1ccccc1` (configuration not stated) was 0.69% (inactive).
